# From PubChem BioAssay (EPA / NIEHS)
# Calls of active or inactive are those of the source. How the source made its calls: active means hit-call score of the fitted dose curve at least 0.9, where 1 is the maximum; inactive means score below 0.9.
# Columns and labels:
# Conditions in all cases: mRNA level, 48 h; actives raise or lower the signal
# [1] = read-out: Cytochrome P450 7A1 (Homo sapiens) (UniProt P22680); assay: LTEA_HepaRG_CYP7A1: Life Technologies and Expression Analysis (LTEA) Assay for Cytochrome P450 7A1 (CYP7A1) using HepaRG (AID 2283496)
# Method in brief: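 HepaRG cells plated 48 h, then switched to serum-free induction medium and exposed in duplicate for 48 h to 8-point half-log series from 100 uM in 0.5% DMSO. CYP7A1 mRNA by qRT-PCR (TaqMan), normalized to ACTB/GAPDH/POLR2A; bidirectional fit versus DMSO.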
# [2] = read-out: Glutathione S-Transferase (GSTA2), GSTA2 (gene 2939); assay: LTEA_HepaRG_GSTA2: Life Technologies and Expression Analysis (LTEA) Assay for Glutathione S-Transferase (GSTA2) using HepaRG (AID 2283497)
# Method in brief: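 Human HepaRG cells, plated 48 h, then exposed in serum-free induction medium for 48 h to eight half-log concentrations up to 100 uM in 0.5% DMSO, duplicate. GSTA2 mRNA by qRT-PCR, normalized to ACTB/GAPDH/POLR2A; bidirectional fit versus DMSO.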
# [3] = read-out: Glutamate-cysteine ligase catalytic (GCLC), GCLC (gene 2729); assay: LTEA_HepaRG_GCLC: Life Technologies and Expression Analysis (LTEA) Assay for Glutamate-cysteine ligase catalytic (GCLC) using HepaRG (AID 2283498)
# Method in brief: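 Differentiated human HepaRG cells, plated 48 h then switched to serum-free induction medium, were exposed in duplicate for 48 h to 8 half-log concentrations topping at 100 uM in 0.5% DMSO. GCLC mRNA was quantified by qRT-PCR against ACTB, GAPDH and POLR2A.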
# [4] = read-out: growth arrest and DNA damage 45 (GADD45G), GADD45G (gene 10912); assay: LTEA_HepaRG_GADD45G: Life Technologies and Expression Analysis (LTEA) Assay for growth arrest and DNA damage 45 (GADD45G) using HepaRG (AID 2283499)
# Method in brief: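 HepaRG, 48 h exposure, top 100 uM, half-log 8-point series, 0.5% DMSO vehicle, duplicates. Readout: GADD45G transcript by qRT-PCR (Fluidigm array), housekeeping-normalised (ACTB/GAPDH/POLR2A). Bidirectional curve fit vs DMSO baseline.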
# [5] = read-out: Glutamate-cysteine ligase regulatory (GCLM), GCLM (gene 2730); assay: LTEA_HepaRG_GCLM: Life Technologies and Expression Analysis (LTEA) Assay for Glutamate-cysteine ligase regulatory (GCLM) using HepaRG (AID 2283500)
# Method in brief: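 Cells were plated, cultured 48 h, switched to serum-free induction medium, then dosed in duplicate for 48 h at eight half-log concentrations up to 100 uM. RNA was then profiled by qRT-PCR; gain or loss versus DMSO was fitted.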
# [6] = read-out: Glutathione S-transferase M3 (GSTM3), GSTM3 (gene 2947); assay: LTEA_HepaRG_GSTM3: Life Technologies and Expression Analysis (LTEA) Assay for Glutathione S-transferase M3 (GSTM3) using HepaRG (AID 2283501)
# Method in brief: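 qRT-PCR read-out of GSTM3 transcript, normalized to three housekeeping genes, from human HepaRG cells after 48 h chemical exposure. Eight-point half-log series, top 100 uM, 0.5% DMSO vehicle; gain or loss fitted relative to DMSO baseline.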
# [7] = read-out: Hypoxia-inducible factor 1-alpha (Homo sapiens) (UniProt Q16665); assay: LTEA_HepaRG_HIF1A: Life Technologies and Expression Analysis (LTEA) Assay for Hypoxia-inducible factor 1 (HIF1A) Trancription factor using HepaRG (AID 2283503)
# Method in brief: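 Differentiated HepaRG cells in serum-free induction medium exposed 48 h, in duplicate, to 8-point half-log series from 100 uM in 0.5% DMSO. HIF1A mRNA measured by TaqMan qRT-PCR, normalized to ACTB/GAPDH/POLR2A, fitted bidirectionally versus DMSO.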
# [8] = read-out: HGF (gene 3082); assay: LTEA_HepaRG_HGF: Life Technologies and Expression Analysis (LTEA) Assay for Hepatocyte Growth Facto (HGF) using HepaRG (AID 2283505)
# Method in brief: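 HepaRG, 48 h dosing, 8-pt half-log series from 100 uM in 0.5% DMSO, duplicates. Readout: TaqMan qRT-PCR of HGF mRNA, housekeeping-normalized; bidirectional curve fit vs DMSO baseline.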
# [9] = read-out: Intercellular Adhesion Molecule 1 (ICAM1), ICAM1 (gene 3383); assay: LTEA_HepaRG_ICAM1: Life Technologies and Expression Analysis (LTEA) Assay for Intercellular Adhesion Molecule 1 (ICAM1) using HepaRG (AID 2283507)
# Method in brief: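 HepaRG, 48 h exposure, 8-pt half-log series from 100 uM, 0.5% DMSO vehicle, duplicates. Readout: TaqMan qRT-PCR mRNA, housekeeping-normalized (ACTB/GAPDH/POLR2A). Bidirectional curve fit vs DMSO baseline.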
# [10] = read-out: Insulin-like growth factor-binding protein 1 (IGFBP1), IGFBP1 (gene 3484); assay: LTEA_HepaRG_IGFBP1: Life Technologies and Expression Analysis (LTEA) Assay for Insulin-like growth factor-binding protein 1 (IGFBP1) using HepaRG (AID 2283508)
# Method in brief: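 qRT-PCR mRNA read-out (TaqMan, Fluidigm array), normalised to three housekeeping genes; HepaRG cells, 48 h exposure, 8-pt half-log series from 100 uM, 0.5% DMSO vehicle; bidirectional curve fit vs DMSO baseline.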
# [11] = read-out: Interleukin 6 (IL6), IL6 (gene 3569); assay: LTEA_HepaRG_IL6: Life Technologies and Expression Analysis (LTEA) Assay for Interleukin 6 (IL6) using HepaRG (AID 2283509)
# Method in brief: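 Differentiated human HepaRG cells, plated 48 h then switched to serum-free induction medium, were exposed in duplicate for 48 h to eight half-log concentrations up to 100 uM in 0.5% DMSO. IL6 mRNA measured by qRT-PCR, normalized to ACTB/GAPDH/POLR2A.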
# [12] = read-out: Interleukin 6 Receptor (IL6R), IL6R (gene 3570); assay: LTEA_HepaRG_IL6R: Life Technologies and Expression Analysis (LTEA) Assay for Interleukin 6 Receptor (IL6R) using HepaRG (AID 2283510)
# Method in brief: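 Readout is IL6R transcript level by TaqMan qRT-PCR, normalized to three housekeeping genes and fitted bidirectionally against 0.5% DMSO controls. Human HepaRG cells received chemicals for 48 h in serum-free induction medium, highest concentration 100 uM.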
# [13] = read-out: Potassium channel subfamily K member 1 (KCNK1), KCNK1 (gene 3775); assay: LTEA_HepaRG_KCNK1: Life Technologies and Expression Analysis (LTEA) Assay for Potassium channel subfamily K member 1 (KCNK1) using HepaRG (AID 2283511)
# Method in brief: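 Differentiated human HepaRG cells in serum-free induction medium were exposed in duplicate for 48 h to 8 half-log concentrations up to 100 uM in 0.5% DMSO. KCNK1 mRNA was measured by TaqMan qRT-PCR, normalized to ACTB, GAPDH and POLR2A, and fitted bidirectionally versus DMSO.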
# [14] = read-out: Keratin 19 (KRT19), KRT19 (gene 3880); assay: LTEA_HepaRG_KRT19: Life Technologies and Expression Analysis (LTEA) Assay for Keratin 19 (KRT19) using HepaRG (AID 2283512)
# Method in brief: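 HepaRG, 48 h chemical exposure, 8-pt half-log CRC from 100 uM, 0.5% DMSO vehicle, duplicates. Readout: TaqMan qRT-PCR of KRT19 mRNA, housekeeping-normalized (ACTB/GAPDH/POLR2A). Bidirectional fit vs DMSO baseline.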
# [15] = read-out: JUN Transcription Factor, JUN (gene 3725); assay: LTEA_HepaRG_JUN: Life Technologies and Expression Analysis (LTEA) Assay for JUN Transcription Factor using HepaRG (AID 2283513)
# Method in brief: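 Cells plated 48 h, medium switched to serum-free induction medium, then dosed 48 h (100 uM top, half-log dilutions, 0.5% DMSO). RNA isolated; JUN measured by qRT-PCR against three housekeeping genes; gain or loss fitted relative to DMSO.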
# [16] = read-out: Lipase C (LIPC), LIPC (gene 3990); assay: LTEA_HepaRG_LIPC: Life Technologies and Expression Analysis (LTEA) Assay for Lipase C (LIPC) using HepaRG (AID 2283514)
# Method in brief: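 Differentiated human HepaRG cells in serum-free induction medium were exposed in duplicate for 48 h to eight concentrations (top 100 uM, half-log steps, 0.5% DMSO). LIPC mRNA was quantified by TaqMan qRT-PCR, normalized to ACTB, GAPDH and POLR2A, with bidirectional fitting versus DMSO.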
# [17] = read-out: Lipoprotein lipase (LPL), LPL (gene 4023); assay: LTEA_HepaRG_LPL: Life Technologies and Expression Analysis (LTEA) Assay for Lipoprotein lipase (LPL) using HepaRG (AID 2283515)
# Method in brief: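 Differentiated human HepaRG cells in serum-free induction medium were exposed in duplicate for 48 h to eight half-log concentrations (top 100 uM) in 0.5% DMSO. LPL mRNA was quantified by TaqMan qRT-PCR, normalized to ACTB, GAPDH and POLR2A.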
# [18] = read-out: Heat shock 70 kDa protein 1 (HSPA1A), gene 3303; assay: LTEA_HepaRG_HSPA1A: Life Technologies and Expression Analysis (LTEA) Assay for Heat shock 70 kDa protein 1 (HSPA1A) using HepaRG (AID 2283502)
# Method in brief: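 Readout is HSPA1A transcript level by microfluidic qRT-PCR, normalized to three housekeeping genes and analysed for gain or loss of signal relative to 0.5% DMSO. Human HepaRG cultures received test chemicals for 48 h at up to 100 uM.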
# [19] = read-out: 3-Hydroxy-3-Methylglutaryl-CoA Synthase 2 (HMGCS2), HMGCS2 (gene 3158); assay: LTEA_HepaRG_HMGCS2: Life Technologies and Expression Analysis (LTEA) Assay for 3-Hydroxy-3-Methylglutaryl-CoA Synthase 2 (HMGCS2) using HepaRG (AID 2283504)
# Method in brief: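 qRT-PCR read-out of HMGCS2 transcript, normalised to three housekeeping genes, in HepaRG cells after 48 h chemical exposure. Eight-point curves from 100 uM, half-log dilutions, 0.5% DMSO vehicle; gain or loss fitted relative to DMSO baseline.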
# [20] = read-out: Insulin Like Growth Factor 1 (IGF1), IGF1 (gene 3479); assay: LTEA_HepaRG_IGF1: Life Technologies and Expression Analysis (LTEA) Assay for Insulin Like Growth Factor 1 (IGF1) using HepaRG (AID 2283506)
# Method in brief: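 HepaRG, plated 48 h, then switched to serum-free induction media; test chemical 8-pt half-log from 100 uM (0.5% DMSO), duplicate, 48 h. Lysis in RLT, TaqMan qRT-PCR, norm. ACTB/GAPDH/POLR2A. Bidirectional fit vs DMSO.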
# Hypoxia-inducible factor 1-alpha (Homo sapiens), sequence (Q16665 whole entry, looked up): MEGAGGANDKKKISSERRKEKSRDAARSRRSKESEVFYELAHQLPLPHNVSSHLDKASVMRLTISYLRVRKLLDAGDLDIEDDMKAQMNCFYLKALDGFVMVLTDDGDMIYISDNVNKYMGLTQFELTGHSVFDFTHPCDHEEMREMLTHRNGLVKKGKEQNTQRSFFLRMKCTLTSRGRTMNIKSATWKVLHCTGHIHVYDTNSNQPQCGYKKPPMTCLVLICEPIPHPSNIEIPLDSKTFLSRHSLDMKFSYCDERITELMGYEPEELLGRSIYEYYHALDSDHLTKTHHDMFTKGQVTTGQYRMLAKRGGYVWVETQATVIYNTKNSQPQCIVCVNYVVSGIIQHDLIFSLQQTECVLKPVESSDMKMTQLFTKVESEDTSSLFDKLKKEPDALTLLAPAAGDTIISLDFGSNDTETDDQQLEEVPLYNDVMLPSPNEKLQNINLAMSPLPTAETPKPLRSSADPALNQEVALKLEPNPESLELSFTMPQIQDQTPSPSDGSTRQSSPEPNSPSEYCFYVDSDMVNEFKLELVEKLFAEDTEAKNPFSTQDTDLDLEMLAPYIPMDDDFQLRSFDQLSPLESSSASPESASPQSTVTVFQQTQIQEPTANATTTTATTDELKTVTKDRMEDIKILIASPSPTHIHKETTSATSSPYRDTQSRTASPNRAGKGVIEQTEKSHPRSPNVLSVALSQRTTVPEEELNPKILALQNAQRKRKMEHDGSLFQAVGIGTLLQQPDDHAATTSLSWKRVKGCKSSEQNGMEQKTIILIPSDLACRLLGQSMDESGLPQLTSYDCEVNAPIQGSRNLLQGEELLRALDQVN
smiles,measurement,setting,value
CCOP(=S)(OCC)SCSC(C)(C)C,AC50,[1],16.3 µM (active)
same,outcome,[2],inactive
same,outcome,[3],inactive
same,outcome,[4],inactive
same,outcome,[5],inactive
same,outcome,[6],inactive
same,outcome,[7],inactive
same,outcome,[8],inactive
same,outcome,[9],inactive
same,outcome,[10],inactive
same,outcome,[11],inactive
same,outcome,[12],inactive
same,outcome,[13],inactive
same,outcome,[14],inactive
same,outcome,[15],inactive
same,outcome,[16],inactive
same,outcome,[17],inactive
Nc1ccc(-c2ccc(N)cc2)cc1,AC50,[1],1.44 µM (active)
same,outcome,[2],inactive
same,outcome,[3],inactive
same,outcome,[4],inactive
same,outcome,[5],inactive
same,outcome,[6],inactive
same,outcome,[7],inactive
same,outcome,[8],inactive
same,outcome,[9],inactive
same,outcome,[10],inactive
same,outcome,[11],inactive
same,outcome,[12],inactive
same,outcome,[13],inactive
same,outcome,[14],inactive
same,outcome,[15],inactive
same,outcome,[17],inactive
CC1=C2C[C@H]3[C@@H](CC=C4C[C@@H](O)CC[C@@]43C)[C@@H]2CC[C@]12O[C@@H]1C[C@H](C)CN[C@H]1[C@H]2C,outcome,[1],inactive
same,outcome,[3],inactive
same,outcome,[4],inactive
same,outcome,[5],inactive
same,outcome,[6],inactive
same,outcome,[18],inactive
same,outcome,[7],inactive
same,outcome,[19],inactive
same,outcome,[8],inactive
same,outcome,[20],inactive
same,outcome,[9],inactive
same,outcome,[10],inactive
same,outcome,[11],inactive
same,outcome,[12],inactive
same,outcome,[13],inactive
same,outcome,[14],inactive
same,outcome,[15],inactive
same,outcome,[16],inactive
same,outcome,[17],inactive
CCC(=O)O[C@H]1CC[C@H]2[C@@H]3CCC4=CC(=O)CC[C@]4(C)[C@H]3CC[C@]12C,AC50,[1],13.1 µM (active)
same,outcome,[3],inactive
same,outcome,[4],inactive
same,outcome,[5],inactive
same,outcome,[6],inactive
same,outcome,[18],inactive
same,outcome,[7],inactive
same,outcome,[8],inactive
same,outcome,[20],inactive
same,outcome,[9],inactive
same,outcome,[10],inactive
same,AC50,[11],33.1 µM (active)
same,outcome,[12],inactive
same,outcome,[13],inactive
same,outcome,[14],inactive
same,outcome,[15],inactive
same,outcome,[17],inactive
ClC1=C(Cl)[C@]2(Cl)[C@@H]3[C@@H]4C[C@@H]([C@H]5O[C@@H]45)[C@@H]3[C@@]1(Cl)C2(Cl)Cl,AC50,[1],0.0248 µM (active)
same,AC50,[2],50 µM (active)
same,outcome,[3],inactive
same,outcome,[4],inactive
same,outcome,[5],inactive
same,outcome,[6],inactive
same,outcome,[18],inactive
same,AC50,[7],0.0315 µM (active)
same,outcome,[8],inactive
same,AC50,[20],9.92 µM (active)
same,AC50,[9],9.92 µM (active)
same,outcome,[10],inactive
same,outcome,[11],inactive
same,AC50,[12],0.00506 µM (active)
same,outcome,[13],inactive
same,outcome,[14],inactive
same,outcome,[15],inactive
same,outcome,[17],inactive
CCOCCOC(C)=O,outcome,[1],inactive
same,outcome,[2],inactive
same,outcome,[3],inactive
same,outcome,[4],inactive
same,outcome,[5],inactive
same,outcome,[6],inactive
same,outcome,[7],inactive
same,outcome,[19],inactive
same,outcome,[8],inactive
same,outcome,[9],inactive
same,outcome,[10],inactive
same,outcome,[11],inactive
same,outcome,[12],inactive
same,outcome,[13],inactive
same,outcome,[14],inactive
same,outcome,[15],inactive
same,outcome,[17],inactive
Cc1ccccc1CO[C@@H]1C[C@@]2(C(C)C)CC[C@]1(C)O2,outcome,[1],inactive
same,outcome,[2],inactive
same,outcome,[3],inactive
same,outcome,[4],inactive
same,outcome,[5],inactive
same,outcome,[6],inactive
same,outcome,[7],inactive
same,outcome,[8],inactive
same,outcome,[9],inactive
same,outcome,[10],inactive
same,outcome,[11],inactive
same,outcome,[12],inactive
same,outcome,[13],inactive
same,outcome,[14],inactive
same,outcome,[15],inactive
same,outcome,[17],inactive
